# KB-3-1 cytotox: kills parental KB-3-1 adenocarcinoma cells; KB-3-1 viability, CellTiter-Glo ATP luminescence, 72 h; Potency, µM (titrated, usually from 46.1 µM), hits mostly cytotoxic; actives 1.4% (n = 400,000); note: nearly all actives have a fitted effect of over 60% in size
#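 Luminescent ATP read-out (CellTiter-Glo) measures survival of drug-naive KB-3-1 cells after 72 h compound exposure at 37 °C. Titration series was screened from lowest to highest concentration, with DMSO vehicle plates as background controls.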
# SW480 rerep: inducers of DNA re-replication in SW480 colon cancer cells | SW480 DNA re-replication, Hoechst DNA content imaging, 48 h | Potency, µM (series often up to 46.1 µM), actives largely listed as activators | actives 1.8% (n = 340,000) | AID 624297; note: nearly all actives have a fitted effect of over 55% in size
#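 Image-based DNA-content assay: after two days of treatment, nuclei were labelled with the DNA dye Hoechst and imaged, and hits were compounds raising the count of nuclei showing high fluorescence intensity.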
# RORg inh: inhibitors of mouse ROR gamma transcriptional activity; P51450; Drosophila S2 Gal4-RORgamma UAS-luciferase reporter, 20 h; Potency, µM (doses to about 53.6 µM), hits mostly inhibitors; actives 5.4% (n = 310,000); AID 2551; note: nearly all actives have a fitted effect of over 60% in size
# Target sequence (P51450 whole entry, looked up, the tested form may be a part): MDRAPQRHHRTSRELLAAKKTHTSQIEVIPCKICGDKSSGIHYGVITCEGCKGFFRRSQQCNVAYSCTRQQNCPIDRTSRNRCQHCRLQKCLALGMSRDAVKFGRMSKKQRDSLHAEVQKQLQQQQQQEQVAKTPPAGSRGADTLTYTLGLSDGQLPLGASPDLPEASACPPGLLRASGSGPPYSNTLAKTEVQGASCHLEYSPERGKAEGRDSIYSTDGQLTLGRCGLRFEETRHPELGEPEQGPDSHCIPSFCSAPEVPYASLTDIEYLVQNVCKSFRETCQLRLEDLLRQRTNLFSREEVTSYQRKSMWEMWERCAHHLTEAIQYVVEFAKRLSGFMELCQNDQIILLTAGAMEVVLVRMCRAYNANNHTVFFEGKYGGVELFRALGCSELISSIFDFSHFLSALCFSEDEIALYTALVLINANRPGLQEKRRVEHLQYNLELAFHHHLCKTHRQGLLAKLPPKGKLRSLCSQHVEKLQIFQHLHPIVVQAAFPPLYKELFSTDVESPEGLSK
#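 ROR gamma transcriptional activity was tracked as Gal4-UAS luciferase output in stably transfected Drosophila Schneider cells, with compound added 1 hr before 700 uM copper sulfate induction and a 20 hr ambient-temperature incubation.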
# KB-V1 MDR tox: kills drug-selected multidrug resistant KB-V1 cells. KB-V1 MDR cells viability, CellTiter-Glo, 72 h. Potency, µM (highest dose often 46.1 µM), hits mostly cytotoxic. actives 3.4% (n = 400,000). AID 1347076; note: nearly all actives have a fitted effect of over 60% in size
#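 Compound-treated KB-V1 multidrug-resistant cells, 72 h, 37 degrees C; viability by CellTiter-Glo. Fitted qHTS curves give the values.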
# MCF10A rereplic: inducers of DNA re-replication in MCF 10A breast cells | MCF 10A DNA re-replication, Hoechst nuclear intensity, 48 h | Potency, µM (doses to about 46.1 µM), usual class: activators | actives 2.9% (n = 350,000); note: nearly all actives have a fitted effect of over 50% in size
# Gal4-VP16 FLuc: counter-screen for ROR gamma inhibitors: Gal4-VP16 reporter. Drosophila S2 Gal4-VP16 UAS-luciferase, luminescence, 20 h. Potency, µM (doses to about 53.6 µM), most hits filed as inhibitors. actives 3.5% (n = 310,000). AID 2546;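 note: Gal4-VP16 expression switched on by copper sulfate through the metallothionein promoter; nearly all actives have a fitted effect of over 50% in size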
# Numbers stand for hits; - = inactive; ? = inconclusive; . = no result given. Most compounds without a hit are left out; they make up all but 10% or so of the library. Calls come from the whole dose curve; as a rule, active = well fitted curve in the direction sought with a large enough effect; inconclusive = small, poorly fitted or top-dose-only effect, or another doubt; inactive = no such curve, though single readings can be large; an effect the other way counts as inactive or inconclusive.
SMILES,KB-3-1 cytotox,SW480 rerep,RORg inh,KB-V1 MDR tox,MCF10A rereplic,Gal4-VP16 FLuc
O=C1/C(=C\c2ccc(O)c(O)c2)SC(=S)N1Cc1ccccc1,?,?,-,?,-,?
Cc1cc(C)cc(NC(=O)c2cc(S(=O)(=O)NCCC3=CCCCC3)ccc2F)c1,-,.,.,?,.,.
C=CCc1c(C)nc(-c2ccccc2)nc1N/N=C/c1ccccc1,-,-,-,-,?,?
CN(C)CC/C=C1\c2cc(F)ccc2CSc2ccccc21,-,-,?,21µM,-,?
COc1ccccc1N1CCN(c2ccc(NC(=O)c3ccc(C)cc3)cc2C(=O)O)CC1,-,.,.,-,.,.
CCOC(=O)c1ccc([N+](=O)[O-])c(CS(=O)(=O)c2ccc(Cl)cc2)c1,-,-,-,-,21µM,-
CCCOc1ccc(CN(CCC#N)C(=S)NC(=O)c2ccccc2)cc1,?,?,0.316µM,?,?,0.562µM
O=C(O)c1ccc2c(c1)C(=O)N([C@H](Cc1ccc(O)cc1)C(=O)O)C2=O,.,.,-,.,.,-
Cc1ccc(C2C(C#N)=C(N)Oc3cc4c(cc32)OCO4)cc1 (stereo not given),?,?,-,?,?,-
Clc1ccc(C(c2nnnn2C2CCCC2)N2CCSCC2)cc1 (stereo not given),-,-,-,-,21µM,-
NC(=S)NC(=O)c1ccccc1,-,-,-,-,-,-
CCC(=O)N1Cc2cc(C(=O)Nc3nccs3)nc(-c3cccc(-c4ccccc4OC)c3)c2[C@@H]1CCO,-,.,.,23.1µM,.,.
O=C(CN1c2cccc3cccc(c23)S1(=O)=O)N1CCN(c2ccccc2)CC1,-,-,.,9.2µM,-,.
Cc1ccc(OCC(=O)NNC(=S)NC(=O)C2CC2)c(C)c1,.,.,8.9µM,.,.,-
CCNc1ncc2nc(CCc3ccccc3)c(=O)n(C[C@H]3CCCO3)c2n1,.,.,-,.,.,-
COc1ccc2c(c1)c1c(c(=O)n(-c3cc(Cl)ccc3C)c(=O)n1CC(=O)N1CCCC1)n2C,-,.,.,-,.,.
CC1=CC(=O)C2=C(C)CCC3C(C)C(=O)OC3C12 (stereo not given),.,.,-,.,.,-
c1ccc(-c2nc(N3CCNCC3)nc3ccccc23)cc1,-,23.1µM,-,?,0.708µM,-
Clc1ccccc1-c1ccc2ncnc(NC3CCNCC3)c2c1,.,.,-,.,.,-
C=CCOc1c(Cl)cc(CNn2cn[nH]c2=S)cc1OC,-,-,8.9µM,-,-,?
COc1ccc(NC(=O)c2ccc(-c3ccc(-c4noc(C)n4)cc3C)cc2)cc1N1CCN(C)CC1,?,?,20µM,?,?,32µM
CC(C)c1ccc(Cn2ccc3c4c(N)nc(NC5CC5)nc4ccc32)cc1,.,.,15.8µM,.,.,?
CCOc1ccccc1Nc1nc(-c2ccc(C)cc2)c(CC(=O)O)s1,-,.,.,-,.,.
Cc1ccc(SCCNC(=O)C(CO)(CO)CO)cc1,-,-,-,-,-,-
Cn1c(COc2ccccc2O)[n+](C)c2ccccc21,-,-,-,-,-,-
SMILES,KB-3-1 cytotox,SW480 rerep,RORg inh,KB-V1 MDR tox,MCF10A rereplic,Gal4-VP16 FLuc
Cc1ccc(CNC(=O)CCN2C(=O)C(C)Oc3ccc(C)cc32)cc1 (stereo not given),-,.,.,-,.,.
COc1ccc(C)cc1Nc1c2c(nc3ccccc13)CCC2,0.65µM,2.9µM,-,2.9µM,1.6µM,?
Cc1cc(C)cc(NC(=S)NC(=O)C2CC2)c1,-,-,7.08µM,-,-,6.31µM
COc1ccc(NC(=O)c2ccc(-c3ccc(-c4noc(C)n4)cc3C)cc2)cc1OCCN(C)C,.,.,14µM,.,.,?
O=C(Nc1ccccc1)c1cc(C2COCCN2C(=O)C2CC2)on1 (stereo not given),-,.,.,-,.,.
CCc1ccc(C(=O)c2cn(CC(=O)Nc3cc(F)ccc3F)c3nc(C)ccc3c2=O)cc1,-,.,.,-,.,.
O=C(CSc1nnnn1-c1ccccc1)Nc1ncc(Cc2ccccc2Cl)s1,-,-,-,-,-,-
Cc1cc(N/N=C/c2ccccc2O)c2ccccc2n1,13µM,?,-,?,12µM,-
N#Cc1c(-c2ccc3c(c2)OCO3)csc1N,?,-,-,?,-,-

# Bioassay records deposited in PubChem BioAssay by National Center for Advancing Translational Sciences (NCATS).
